Data published in PubChem BioAssay AID1903 (Southern Research Specialized Biocontainment Screening …, 2009).
Where “and” joins values, the source holds several entries; their conditions need not be identical. Equal entries are not always repeated. Screen size: about 310,000 compounds; about 1,200 (0.39%) were called active. How the calls were made is not given here. A selection follows. Potency and affinity values are given separately.

Molecular target: Large T antigen (Simian virus 40) (UniProt P03070)
Sequence (P03070 whole entry, looked up): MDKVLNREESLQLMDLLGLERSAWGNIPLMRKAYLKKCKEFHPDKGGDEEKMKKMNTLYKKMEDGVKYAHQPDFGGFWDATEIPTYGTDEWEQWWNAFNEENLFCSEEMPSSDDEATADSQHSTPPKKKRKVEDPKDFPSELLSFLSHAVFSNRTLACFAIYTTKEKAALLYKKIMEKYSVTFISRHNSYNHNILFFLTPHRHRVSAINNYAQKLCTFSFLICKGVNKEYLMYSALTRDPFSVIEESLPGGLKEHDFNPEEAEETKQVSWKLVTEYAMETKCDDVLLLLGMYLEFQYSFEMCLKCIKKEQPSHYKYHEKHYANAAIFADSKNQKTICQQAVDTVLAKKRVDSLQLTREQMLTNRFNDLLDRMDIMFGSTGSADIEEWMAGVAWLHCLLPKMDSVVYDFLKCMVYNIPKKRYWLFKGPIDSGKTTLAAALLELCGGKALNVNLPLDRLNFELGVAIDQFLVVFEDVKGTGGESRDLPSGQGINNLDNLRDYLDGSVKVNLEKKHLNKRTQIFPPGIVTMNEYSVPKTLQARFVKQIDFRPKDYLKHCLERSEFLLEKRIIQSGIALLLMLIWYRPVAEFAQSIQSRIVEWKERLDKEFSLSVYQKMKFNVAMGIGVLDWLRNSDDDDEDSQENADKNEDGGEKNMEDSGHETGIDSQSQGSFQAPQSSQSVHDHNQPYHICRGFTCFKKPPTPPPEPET
Experiment: TAg ATPase/helicase activity blockers – biochemical (AID 1903)
Details: SV40 large T antigen ATPase/helicase inhibition assay; at 20 µM; stronger effect = higher value

inhibition, inactive:
CNC(=O)COC(=O)c1nc(-n2nc(C)cc2C)ccc1Cl 1.24%
COc1ccc(C(=O)Nc2nccs2)cc1 4.19%
O=c1[nH]c(/C=C\c2ccc(O)c(Cl)c2)nc(O)c1[N+](=O)[O-] 22.7%
COc1ccc(/C=C\c2nc(O)c([N+](=O)[O-])c(=O)[nH]2)cc1O 5.95%
Cc1csc(Sc2ccc(S(=O)(=O)N3CCCC3)cn2)n1 10.9%
O=C(O)c1cc(-c2cccs2)nc2ccc(Br)cc12 15.7%
NC(=O)c1nsc(C(=O)N(c2ccc(F)cc2)C(C(=O)NCC2CCCO2)c2ccc3ncccc3c2)c1N (stereo not given) -0.08%
NS(=O)(=O)c1cccc(C(=O)NC2CCSc3ccccc32)c1 (stereo not given) -2.32%
O=C(NC1CCSc2ccccc21)c1ccc(Cl)c(S(=O)(=O)N2CCOCC2)c1 (stereo not given) 9.03%
COC(=O)C1=C(C)NC(=S)N(C(C)=O)C1c1ccc(OC)c(OC)c1 (stereo not given) 9.87%
COC(=O)Cc1c(C)c2ccc(OCC(=O)c3ccc(OC)c(OC)c3)cc2oc1=O 14.4%
Cc1csc(NC(=O)CS(=O)(=O)Cc2ccccc2)n1 0.95%
COc1cccc(NC(=O)c2cc([N+](=O)[O-])ccc2NC(=O)CNCC2CCCO2)c1 (stereo not given) 3.88%
Cn1c(SCC(=O)c2ccc(O)c(O)c2)nnc1-c1ccccc1 27.2%
Cc1cc(SCC(=O)c2ccc(O)c(O)c2)n2nc(C)c(-c3ccccc3)c2n1 31.3%
Cc1cc(C)nc(SCC(=O)c2ccc(O)c(O)c2)n1 35.3%
O=C(CSc1nc2ccccc2n1CCc1ccccc1)N1CCOCC1 11.6%
O=C(CSc1nc2ccccc2n1CCc1ccccc1)NC1CC1 5.51%
Cc1cc(SCC(=O)c2ccc(O)c(O)c2)nc2ccccc12 35.4%
Cc1cc(-c2nnc(CCC(=O)N(C)C(C)c3cccs3)o2)no1 (stereo not given) 22%
CCC(C)N(C(=O)COC(=O)COc1c(C)cc(C)cc1C)C1CCS(=O)(=O)C1 (stereo not given) 7.34%
COCC1CCN(C(=O)c2ccc3oc(Cc4ccc(Cl)cc4)nc3c2)C1 (stereo not given) 11.1%
Cc1sc2ncnc(Sc3ccccc3C(=O)Nc3ccc(C#N)cc3)c2c1C 9.82%
Cc1nn(-c2ccccc2)c(Cl)c1/C=N\NC(=O)c1cncc(Br)c1 22%
CC(=O)c1ccc(N2C(=O)NC3(CCCCC3)C2=O)cc1 3.35%
COc1cccc(-c2nc(CS(=O)(=O)CC(=O)Nc3cc(C)ccc3C)c(C)o2)c1 15.6% and 1.41%
CCN(CC)S(=O)(=O)c1ccc(N/N=C/c2cccnc2)nc1 9.01%
CCN(CC)S(=O)(=O)c1ccc(N/N=C/c2ccc(O)cc2O)nc1 21.6%
Cc1cc(N/N=C/c2ccc(O)cc2)nc(NS(=O)(=O)c2ccccc2)n1 10.1%
COc1ccc(/C=N/Nc2cc(C)nc(NS(=O)(=O)c3ccc(C)cc3)n2)cc1 11.9%
COc1cccc(/C=N/Nc2cc(Cl)nc(C)n2)c1O 21%
Cc1nc(Cl)cc(N/N=C/c2ccc(O)cc2O)n1 24.5%
COc1ccccc1C(=O)N/C(=C/c1cccc([N+](=O)[O-])c1)C(=O)Nc1cccc(C(=O)O)c1 -0.39%
O=C(O)CN1C(=O)c2ccc(Oc3ccc([N+](=O)[O-])cc3)cc2C1=O 7.08%
CCOCCCn1c(SCC(=O)Nc2ccc3[nH]c(=O)[nH]c3c2)nc2ccccc2c1=O 10.2%
O=C(Cc1c(Cl)cccc1Cl)N/N=C/c1cccnc1 17.8%
COc1cc(C(=O)CSc2nnc(-c3ccc(O)cc3)n2CC2CCCO2)ccc1NC(C)=O (stereo not given) 4.93%
COc1ccc(CCN2C(=O)NC(NS(=O)(=O)c3ccc(Cl)cc3)(C(F)(F)F)C2=O)cc1OC (stereo not given) 12.9%
O=C(COC(=O)C1COc2ccccc2O1)Nc1cccc(S(=O)(=O)N2CCCCC2)c1 (stereo not given) 11.3%
CN(c1ccc(C(=O)Nc2ccc3c(c2)OCO3)cc1)S(C)(=O)=O 14.1%
Cc1c(CC(=O)N2CCN(C(=O)C3COc4ccccc4O3)CC2)c(=O)oc2c(C)c(O)ccc12 (stereo not given) 24.4%
COc1ccc2c(C)c(CC(=O)N3CCN(C(=O)C4COc5ccccc5O4)CC3)c(=O)oc2c1C (stereo not given) 12%
Cc1cccn2c(=O)c3cc(C(=O)NC4CCCCC4)c(=N)n(Cc4ccccc4)c3nc12 5.16%
Cc1nc2sc3c(c2c(=O)o1)CCC3 9.19%
Cc1nc2sc3c(c2c2nc(-c4ccco4)nn12)CCCC3 14.8%
COc1ccc(C(=O)NCC(=O)OCc2ccccc2F)cc1 6.15%
O=C(COc1ccc(S(=O)(=O)N2CCOCC2)cc1)NCCCn1ccnc1 7.23%
COc1cccc(CNS(=O)(=O)c2c(C(=O)N3CCCCCC3)c(C)n(C)c2C)c1 2.83%
CC(C)CN(CC(C)C)C(=O)CN1C(=O)NC2(CCc3ccccc3C2)C1=O (stereo not given) 23.5%
N#Cc1c(N)sc2c1CCCCCC2 32%
N#Cc1c(N)sc(=S)c2c1CCCC2 29.3%
Cn1c(CNC(=O)c2ccc3c(c2)OCO3)nnc1SCC(=O)Nc1ccccc1Cl 10.7%
Nc1ccc(OCCc2ccccc2)cc1 30.9%
COc1ccc(Cc2c(N)nc(N)nc2N)cc1 -2.12%
CC(C)C1N=C2c3ccccc3N=C(SCC#N)N2C1=O (stereo not given) 6.69%
CC(C)C1N=C2c3ccccc3N=C(SCC(=O)NCCc3ccc(S(N)(=O)=O)cc3)N2C1=O (stereo not given) 1%
Cc1ccc(-c2nnc(SCC(=O)N3c4ccccc4NC(=O)C3(C)C)n2N)cc1 4.15%
Nc1cccc(/C=C/C(=O)O)c1 15.7%
CC(/C=C/c1ccccc1)=N/O 10.9%
COc1cc(/C=C/C(=O)O)ccc1O 24.2%
Cc1ccc(/C=C/C(=O)c2ccccc2O)cc1 11.7%
CCOc1ccc(/C=C\C(C)=N\O)cc1 29.6%
O=C(/C=C/c1ccc(O)c(O)c1)NC(=O)c1ccccc1O 6.12%
COc1cc(/C=C/c2ccc(O)cc2)cc(OC)c1 11.3% and 1.99%
O=Cc1ccc(O)c(O)c1 34.4%
Cc1nc2ccccc2c(=O)n1-c1ccc(NS(=O)(=O)c2ccccc2)cc1 -1.73%
NC(=O)C1CCN(C(=O)c2cccc3ccccc23)CC1 16.8%
CCOC(=O)CC1C(=O)NCCN1C(=O)c1ccc(Cl)cc1Cl (stereo not given) 3.58%
Fc1ccc(C2c3cccn3CCN2C(=S)Nc2cccc(F)c2)cc1 (stereo not given) 6.14%
Cn1c(=O)c(C(=O)CN2CCN(S(=O)(=O)c3ccccc3)CC2)c(N)n(Cc2ccccc2)c1=O 2.73%
COC(=O)C1C(=O)c2c([nH]c(C(=O)OC3CCCCC3)c2C)CC1C (stereo not given) 0.84%
O=C1OC(c2ccc3c(c2)OCO3)N(C(=O)c2ccc(Cl)c(Cl)c2)c2ccccc21 (stereo not given) 10.3%
CCCC(=O)N(c1ccc2oc(=O)sc2c1)S(=O)(=O)c1ccccc1 22.9%
COc1ccc(C(CNC(=O)COc2ccccc2)N2CCOCC2)cc1 (stereo not given) 5.3%
CCCc1cc(=O)[nH]c(SCCCCN2C(=O)c3ccccc3C2=O)n1 16.4%
CC(C)c1ccc(/C=C/C(=O)O)cc1 15.3%
O=C(/C=C/c1ccc(O)cc1)c1c(O)cc(O)cc1O 3.62%
CC1Cc2ccccc2N1CC(=O)Nc1ccc(N2CCOCC2)cc1 (stereo not given) 27%
CC(Nc1ccc2c(c1)OCCO2)C(=O)N1c2ccccc2CC1C (stereo not given) 16.6%
c1ccc(-c2ccc3c(c2)NC(C2Nc4cc(-c5ccccc5)ccc4O2)O3)cc1 (stereo not given) 19.8%
O=C1CCNc2ccc(-c3ccccc3)cc21 5.5%
O=C1c2ccccc2C(=O)N1Cc1cc(Cl)c(O)c([N+](=O)[O-])c1 6.24%
Nc1cccc2c1C(=O)N(Cc1cccc(Cl)c1)C2=O 1.68%
O=C(c1cccs1)N1CCCC(N2CCN(c3ccc(F)cc3)CC2)C1 (stereo not given) 7.59%
Cn1c(=O)n(Cc2ccccc2F)c2ccccc21 9.44%
Nc1nc(O)c(N=Nc2ccc(S(N)(=O)=O)cc2)c(=O)[nH]1 -12.8%
NS(=O)(=O)c1ccc(N=Nc2ccc(O)c3ncccc23)cc1 13.3%
COc1ccc2[nH]c(=O)c(CN(CCO)S(=O)(=O)c3ccc4c(c3)OCCO4)cc2c1 -3.52%
O=[N+]([O-])c1ccc(O)c2ncccc12 -8.5% and 12.1%
O=[N+]([O-])c1cc(Cl)c(O)c2ncccc12 14.7%
COCc1cc(SC2CCCCC2)nc(C)n1 10.5%
O=C(CSc1nc2[nH]ncc2c(=O)[nH]1)Nc1nccs1 12.6%
CCN(CC1CCCO1)C(=O)CCc1nnc(CCc2ccc(OC)cc2)o1 (stereo not given) 0.66%
O=C1CCC(=O)N1c1nc2nc(-c3ccccc3)cc(-c3ccccc3)n2n1 3.94%
O=S(=O)(c1ccc(NC(=S)N2CCN(c3ccccc3F)CC2)cc1)N1CCOCC1 11.6%
Cc1ccc(S(=O)(=O)N2CCN(CC(=O)Nc3ccc(N4CCOCC4)cc3)CC2)cc1C 10.9%
COc1ccccc1N1CCN(C(=S)Nc2ccc(S(=O)(=O)N3CCOCC3)cc2)CC1 -0.03%
CN1CCN(CC(=O)Nc2cc(S(=O)(=O)N3CCOCC3)ccc2Cl)CC1 8.7%
CC(=O)N1CCN(CC(=O)Nc2cc(S(=O)(=O)N3CCOCC3)ccc2C)CC1 10.5%
O=C(CN1CCN(c2ccc(O)cc2)CC1)Nc1cc(S(=O)(=O)N2CCCCC2)ccc1Cl 28.7%
